Measured values: PubChem BioAssay AID489018 (Southern Research Specialized Biocontainment Screening …, 2010)
Hit rate of the full screen: of about 2,300 compounds, about 350 (15%) were called active. No rule for the calls is given here. Not all results are given here. Entries with a potency or affinity are not part of this list.

Assay: HepG2 cell cytotoxicity, dose response, cytotoxicity control for non-replicating M. tuberculosis project (AID 489018);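 also: HepG2 human liver cells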
Conditions: series mostly up to 20 µM

| SMILES | outcome |
| --- | --- |
| O=C(N/N=C/c1cc([N+](=O)[O-])ccc1O)C12CC3CC(CC(C3)C1)C2 | inactive |
| CCN1CCN(c2ccc(S(=O)(=O)N3CCCCC3)cc2NC(=O)c2ccc([N+](=O)[O-])o2)CC1 | inactive |
| O=C(OCc1cccc(F)c1)c1ccc2c(=O)n3c(nc2c1)CCC3 | inactive |
| CN(C)CC/C=C1/c2ccc(F)cc2Sc2ccc(Cl)cc21 | inactive |
| O=[N+]([O-])c1cc(-c2nc(-c3ccncc3)no2)cc([N+](=O)[O-])c1 | inactive |
| O=c1c2cc(Cl)ccc2oc2nc3n(c(=O)c12)CCCS3 | inactive |
| CC(=O)CC1(OC(C)=O)C(=O)N(C)c2ccccc21 (configuration not stated) | inactive |
| COc1cc(OC)cc(OC(=O)c2ccc3c(=O)n4c(nc3c2)CCC4)c1 | inactive |
| O=C(CCN1CCOCC1)c1ccc(Cl)cc1 | inactive |
| O=C(Oc1cccc2cccnc12)c1cccc([N+](=O)[O-])c1 | inactive |
| COc1cc(NC(=O)N2CCOCC2)cc(OC)c1 | inactive |
| O=C(Oc1cccc2cccnc12)c1ccc2c(c1)OCCO2 | inactive |
| O=C(Oc1cccc2cccnc12)c1cccc(-n2cnnn2)c1 | inactive |
| COc1ccc(/C=N/NC(=O)c2ccncc2)cc1CN1CCOCC1 | inactive |
| Oc1ccc(F)c2cccnc12 | inactive |
| CCc1ccc(N2NC(=O)/C(=C/C=C/c3ccco3)C2=O)cc1 | inactive |

| SMILES | outcome |
| --- | --- |
| Cc1ccccc1OCCCCc1c(C)n[nH]c1C | inactive |
| COc1ccc(C(=O)COC(=O)c2ccc(Cl)nc2)c(OC)c1 | inactive |
| COc1ccc(N2C(=O)NC(=O)/C(=C/c3ccc([N+](=O)[O-])s3)C2=O)cc1 | inactive |
| CCc1ccc(Cc2cnc(NC(=O)C3=NCCN3)s2)cc1 | inactive |
| CCCCNC(=O)Cc1ccc(C)cc1 | inactive |
| COc1cccc2[nH]c3c(Cl)ncnc3c12 | inactive |
| Cc1ccc(C(=O)Oc2cccc(-n3cnnn3)c2)cc1 | inactive |
| O=C(COc1c(Br)cc(Br)c2cccnc12)N1CCCCC1 | inactive |
| CCOC(=O)C1(CCc2ccccc2)CCN(Cc2ccccn2)CC1 | inactive |
| O=C(OCC(=O)N1CCN(c2ccccc2)CC1)c1cnc(Cl)c(Cl)c1 | inactive |
| Cc1[nH]n2c(=O)c3c(nc2c1-c1ccccc1)CCCC3 | inactive |
| O=C(Nc1nc2ccccc2[nH]1)c1cccc([N+](=O)[O-])c1 | inactive |
| Cc1cc(C)n2[nH]c(=O)c(N=Nc3cccc(C(F)(F)F)c3)c2n1 | inactive |
| CCOC(=O)c1ccc(-c2ccc(C(=O)Nc3cccnc3)o2)cc1 | inactive |
| Cc1cccc(C)c1NC(=O)COC(=O)CCc1c[nH]c2ccccc12 | inactive |
| O=C(COc1ccc(-c2ccccc2)cc1)Nc1cccnc1 | inactive |
